Molecules are shown by their SMILES.

Data on 10 molecules can be found in the supplement of paper PMC13380429.

In assay [1] the test system is Vero E6 infected with SARS-CoV-2. Nature of the assay: morphology score (similarity to uninfected cells); higher = more like uninfected cells. The settings on record: 24 h.
For assay [2] the test system is unchanged. The assay is described as follows: SARS-CoV-2 infection rate relative to infected DMSO; higher = more infection, active = 60 or less. The note with it: 24 h.

Regarding `NS(=O)(=O)c1cc2c(cc1Cl)NC(C1CC3C=CC1C3)NS2(=O)=O` (stereo not given) [cyclothiazide] (10 µM), the morphology score in assay [1] came out at 0.0121. Moreover, in assay [2], the SARS-CoV-2 infection rate was 106% (inactive).
For `N#Cc1c(N)nc(SCc2ncc[nH]2)c(C#N)c1-c1ccc(O)cc1` (10 µM), in that order: -0.0242 and 108% (inactive).
For `Cc1cc(-c2ccc(CC(=O)Nc3ccc(-c4cccnc4)cc3)cc2)ccn1` (10 µM), in that order: 0.392 and 75.5% (inactive).
For `COc1ccncc1C(=O)NC(=O)Nc1ccc(-c2ccccc2)c(C(F)(F)F)c1` [S1P1-agonist-III] (10 µM), in that order: -0.0188 and 100% (inactive).
Molecule `CC(C)(Cc1c[nH]c2ccc(Cl)cc12)NCCOc1ccccc1OCC1CC1` (0.833333 µM) had a morphology score in assay [1] of 0.193. Further, the SARS-CoV-2 infection rate in assay [2] is 110% (inactive).
Turning to `CCCSc1nc(N[C@@H]2C[C@H]2c2ccc(F)c(F)c2)c2nnn([C@@H]3C[C@H](OCCO)[C@@H](O)[C@H]3O)c2n1` [ticagrelor] (10 µM), the morphology score in assay [1] was -0.0229. Besides, the SARS-CoV-2 infection rate in assay [2] was 104% (inactive).
For `CO/N=C(\C(=O)N[C@@H]1C(=O)N2C(C(=O)O)=C(CSc3nc(=O)c(O)nn3C)CS[C@H]12)c1csc(N)n1` [ceftriaxone] (10 µM), in that order: -0.108 and 112% (inactive).
With `O=C(O)CC1CC(c2ccccc2)=NO1` (stereo not given) (10 µM), in assay [1], the morphology score is -0.0313. Further, the SARS-CoV-2 infection rate in assay [2] was 116% (inactive).
For `NCCCCN` [putrescine] (10 µM), in that order: 0.0364 and 94% (inactive).
For `CN[C@@H](C)C(=O)N[C@H](C(=O)N1CCC[C@H]1C(=O)Nc1sc(-c2ncco2)nc1-c1ccccc1)C1CCCCC1` (10 µM), in that order: 0.185 and 102% (inactive).
